From PubChem BioAssay (NCATS)
The source made the active and inactive calls. Calls follow the shape of the dose curve; as a rule, active = well fitted curve in the direction sought with a large enough effect; inconclusive = small, poorly fitted or top-dose-only effect, or another doubt; inactive = no such curve, though single readings can be large or run the other way.

Experiment: HepG2 viability counterscreen (readout 2: ATP content) against the NCATS DSHEA and TCM libraries (AID 1794840);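 also: HepG2 cells exposed to substances for about 24 h; 0% is about no effect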
Conditions: ATP content luminescence; series mostly up to 27.3 µM
Source text: Assay Development and Screening Technology Laboratory (ADST)
National Center for Advancing Translational Sciences (NCATS), Rockville, MD
National Institute of Health (NIH), Bethesda, Maryland
Dietary Supplements and Natural Products have minor oversight of their safety and efficacy. We assembled a collection of Dietary Supplements and Natural Products (DSNP) as well as Traditional Chinese Medicinal (TCM) Plant extracts, which were screened against an in vitro panel of assays, including a liver cytochrome p450 enzyme panel, CAR/PXR signaling pathways, and P-gp transporter assays, to assess their activity. This pipeline facilitated the interrogation of Natural Product-Drug Interaction (NaPDI) through prominent metabolizing pathways. In addition, we compared the activity profiles of the DSNP/TCM substances with those of an approved drug collection. Many of the approved drugs have well-annotated mechanisms of action (MOA) while the MOAs for most of the DSNP and TCM samples remain unknown. Based on the premise that compounds with similar activity profiles tend to share similar targets or MOA, we clustered the library activity profiles to identify overlap with the NCATS Pharmaceutical Collection to predict the MOAs of the DSNP/TCM substances. Overall, we highlight four significant bioactivity profiles (measured by p-values) as examples of this prediction. In addition, to assess broad cytotoxicity, we employed screening against a HepG2 cell line.
To this end, we profiled both collections for potential CAR and/or PXR activity, employing a previously published 1536-well qHTS assay.
PROTOCOL TABLE (as described by Inglese J, Shamu CE and Guy RK. 2007)
SEQUENCE No. (e.g., 1, 2, 3, etc.); PARAMETER (e.g., Cells, Incubation, Reagent, etc.); VALUE; DESCRIPTION.
1; Cells; 5 uL; HepG2 cells, white solid-bottom tissue treated Greiner plate.
2; Incubation; 4 hrs; 37C, 95% humidity, 5% CO2.
3; Compounds; 23 nL; Kalypsis pin tool (Wako USA) equipped with a 1536-well pin head to transfer to the assay plates.
4; Incubation; 24 hrs; 37C, 95% humidity, 5% CO2.
5; Reagent; 1 uL; GF-AFC substrate.
6; Incubation; 30 min; 37C, 95% humidity, 5% CO2.
7; Read 1; Fluorescence; EnVision plate reader excitation 380 nm, emission 510 nm.
8; Reagent; 3 uL; CellTiter-Glo (Promega).
9; Centrifuge; 1000 RPM; 15 seconds.
10; Incubation; 30 min; room temperature.
11; Read 2; Luminescence; ViewLux plate reader.
NOTES (numbers refer to Sequence numbers above)
1. 5 uL of HepG2 cells at 2 x 10^5 cells/mL (1,000 cells/well) were dispensed into a 1536-well white solid-bottom tissue treated plate (Greiner Bio-One) using a Multidrop Combi dispenser (Thermo Scientific). This assay use both GF-AFC substrate and Cell-Titer Glo (CTG), measuring cellular protease activity and ATP content, respectively.
2. Plates were incubated at 37C, 95% humidity, and 5% CO2 for ~4 hours to allow for cell attachment.
3. Compounds were transferred (16 nL) via pintool (Wako Automation), for a final concentration range for most substances of 15.6 nM - 31.3 uM.
4. Plates were incubated for ~24 hours.
5. 1 uL addition of GF-AFC substrate (final concentration 25 uM; MP Biomedicals).
6. Plates were incubated at 37C, 95% humidity, and 5% CO2 for 30 minutes.
7. After incubation, plates were read for fluorescence intensity (Ex/Em = 380 nm/510 nm) on an EnVision detector (PerkinElmer, Shelton, Connecticut).
8. Once the detection for fluorescence was completed, plates were dispensed with 3 uL of CellTiter-Glo (Promega, Madison, WI).
9. Plates were centrifuged for 15 seconds at 1,000 RPM's.
10. Plates were incubated for 30 minutes at room temperature.
11. Plates were then read for luminescence intensity on a ViewLux detector.
Inglese J, Shamu CE and Guy RK, Reporting data from high throughput screening of small molecule libraries, Nature Chemical Biology, 2007, 3(8): 438-441. doi.org/10.1038/nchembio0807-438.

Row | SMILES | outcome | activity change, negative = cytotoxic
1 | CC(C)=CCC[C@](C)(O[C@@H]1O[C@H](CO)[C@@H](O)[C@H](O)[C@H]1O)[C@H]1CC[C@]2(C)[C@@H]1[C@H](O)C[C@@H]1[C@@]3(C)CC[C@H](O)C(C)(C)[C@@H]3[C@@H](O[C@@H]3O[C@H](CO)[C@@H](O)[C@H](O)[C@H]3O[C@@H]3O[C@@H](C)[C@H](O)[C@@H](O)[C@H]3O)C[C@]12C | inactive | –
2 | C[C@@H]1CC[C@]2(C)CC[C@]3(C)C(=CC(=O)C4[C@@]5(C)CC[C@@H](O)[C@](C)(C(=O)O)C5CC[C@]43C)C2[C@H]1C (stereo not given in full) | inactive | –
3 | C=CC(=C)CCC=C(C)C | inactive | –
4 | C=C(C)C(CC=C(C)C)CC12CC(CC=C(C)C)C(C)(C)C(CC=C(C)C)(C(=O)/C(=C(\O)c3ccc(O)c(O)c3)C1=O)C2=O (stereo not given) | inactive | –
5 | O=C(/C=C/c1ccc(O)c2c1[C@H](C(=O)O)[C@@H](c1ccc(O)c(O)c1)O2)O[C@H](Cc1ccc(O)c(O)c1)C(=O)O | inactive | –
6 | CCCCCCCCC[C@@H](O)CC(=O)CCc1ccc(O)c(OC)c1 | inactive | –
7 | COc1cc(-c2oc3cc(O)cc(O)c3c(=O)c2O)ccc1O | inactive | –
8 | CC(C)(O)[C@@H]1CC[C@](C)([C@H]2[C@@H](O)C[C@@]3(C)[C@@H]4C[C@H](O)[C@H]5C(C)(C)[C@@H](O[C@@H]6OC[C@@H](O)[C@H](O)[C@H]6O[C@@H]6O[C@H](CO)[C@@H](O)[C@H](O)[C@H]6O)CC[C@@]56C[C@@]46CC[C@]23C)O1 | inactive | –
9 | CCCCCCCCCCCC(=O)O | inactive | –
10 | CCCCCCCCC/C=C/C(=O)CCc1ccc(O)c(OC)c1 | inactive | –
11 | Oc1cc(O)c2c(c1)O[C@@H](c1cc(O)c(O)c(O)c1)[C@H](O)C2 | inactive | –
12 | CC12CC3(O)OC(O1)C1(COC(=O)c4ccc(O)cc4)C3CC21OC1OC(CO)C(O)C(O)C1O (stereo not given) | inactive | –
13 | CCCCCCCCCCCCCC(=O)O | inactive | –
14 | C=CCc1ccc(OC)c(OC)c1 | inactive | –
15 | OCC1=C[C@@H](O)[C@@H]2C=CO[C@@H](OC3O[C@H](CO)[C@@H](O)[C@H](O)[C@H]3O)[C@H]12 (stereo not given in full) | inactive | –
16 | CCCCCCCC/C=C\CCCCCCCCCCCCCC(=O)O | inactive | –
17 | CCCCCCCC/C=C/CCCCCCCC(=O)O | inactive | –
18 | CCCCCCC/C=C/C(=O)CCc1ccc(O)c(OC)c1 | inactive | –
19 | CC(C)[C@H](C)CC[C@@H](C)[C@H]1CC[C@H]2[C@@H]3CC=C4C[C@@H](O)CC[C@]4(C)[C@H]3CC[C@]12C | inactive | –
20 | CCCCCC(=O)CC | inactive | –

Row | SMILES | outcome | activity change, negative = cytotoxic
21 | CC(C)=CCC[C@](C)(OC1OC(COC2OCC(O)C(O)C2O)C(O)C(O)C1O)[C@H]1CC[C@]2(C)[C@@H]1[C@H](O)C[C@@H]1[C@@]3(C)CC[C@H](OC4OC(CO)C(O)C(O)C4OC4OC(CO)C(O)C(O)C4O)C(C)(C)[C@@H]3CC[C@]12C (stereo not given in full) | inactive | –
22 | CC(=O)OC/C=C/c1ccccc1 | inactive | –
23 | Cc1ncc(COP(=O)(O)O)c(C)c1O | inactive | –
24 | O=C(O)c1ccccc1 | inactive | –
25 | CC1=C2[C@H](/C=C(\C)C(=O)O)CC[C@@H](C)[C@H]2CC1 | inactive | –
26 | CCCCC/C=C/C/C=C/CCCCCCCC(=O)O | inactive | –
27 | CC[C@H](CC[C@@H](C)[C@H]1CCC2C3CCC4C[C@@H](O)CC[C@]4(C)C3CC[C@@]21C)C(C)C (stereo not given in full) | inactive | –
28 | C=C1C[C@@]23CC[C@H]4[C@](C)(CCC[C@]4(C)C(=O)O[C@@H]4O[C@H](CO)[C@@H](O)[C@H](O)[C@H]4O)[C@@H]2CC[C@]1(O[C@H]1O[C@@H](CO)[C@H](O)[C@@H](O)[C@@H]1O)C3 | inactive | –
29 | COc1cc(/C=C/c2ccccc2)oc(=O)c1 | inactive | –
30 | CCCCCCCC/C=C/CCCCCCCCCC(=O)O | inactive | –
31 | CCCCC/C=C/C(=O)CCc1ccc(O)c(OC)c1 | inactive | –
32 | COc1ccccc1/C=C/C=O | inactive | –
33 | CCCCCCCC/C=C\CCCCCCCCCCCC(=O)O | inactive | –
34 | Cc1ccc(O)c(O)c1 | inactive | –
35 | O=C(O)CC(O)(C(=O)O)C(O)C(=O)O (stereo not given) | inactive | –
36 | O=C(/C=C/c1ccc(O)c(O)c1)O[C@@H]1C[C@](O)(C(=O)O)C[C@@H](O)[C@H]1O | inactive | –
37 | CC(C)=CCC[C@](C)(O[C@@H]1O[C@H](CO)[C@@H](O)[C@H](O)[C@H]1O)[C@H]1CC[C@]2(C)[C@@H]1[C@H](O)C[C@@H]1[C@@]3(C)CC[C@H](O[C@@H]4O[C@H](CO)[C@@H](O)[C@H](O)[C@H]4O[C@@H]4O[C@H](CO)[C@@H](O)[C@H](O)[C@H]4O)C(C)(C)[C@@H]3CC[C@]12C | inactive | –
38 | CC1=CCC(=C(C)C)CC1 | inactive | –
39 | CCCCCC/C=C\CCCCCCCC(=O)O | inactive | –
40 | CCCCCCCCCCCCCCCCCCCCCCCCCCCCCCO | – | -1.11% [at 3.42 µM] (inactive)
